The results in this text go back to PubChem BioAssay (NCATS).

Inconclusive results are not listed. Entries that show only a call come without a potency. Calls of active or inactive are those of the source. Calls follow the shape of the dose curve; as a rule, active = well fitted inhibition curve with a large enough effect; inconclusive = small, poorly fitted or top-dose-only effect; inactive = flat fitted curve, though single readings scatter.

The target in the experiment is Calcium and integrin-binding protein 1 (Homo sapiens) (UniProt Q99828). Description: Primary qHTS for Identification of Calcium Integrin Binding Protein 1 (CIB1) Competitor (AID 1508620). Also: top concentration of the series differs between compounds. The following applies: CIB1-GST / FITC-alphaIIb peptide fluorescence polarization; series mostly up to 114 µM. In short, it runs like this: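 Fluorescence polarization competition: GST-tagged CIB1 (1 uM final) preincubated with compound 15 min at room temperature, then FITC-labelled alphaIIb peptide (100 nM final) added. After 15 min at room temperature, polarization read at Ex 480/Em 540.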
Calcium and integrin-binding protein 1 (Homo sapiens), sequence (Q99828 whole entry, looked up): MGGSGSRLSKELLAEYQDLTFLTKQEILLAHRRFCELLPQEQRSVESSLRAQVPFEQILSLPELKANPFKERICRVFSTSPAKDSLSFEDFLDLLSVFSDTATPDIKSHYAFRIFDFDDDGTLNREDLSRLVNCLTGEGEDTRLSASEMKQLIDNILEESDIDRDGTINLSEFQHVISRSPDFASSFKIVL
In general terms: Quantitative high-throughput screening tests each substance at several concentrations.
Regarding `COc1ccc(NC(=O)C(OC(=O)CNC(=O)c2ccccc2)c2ccccc2)cc1Cl` (stereo not given), the Potency result is “inactive”.
For `O=C(O)c1ccc(O)c2ncc(-c3ccc(C(=O)N4CCNCC4)cc3)cc12` the value was “inactive”.
For `CCOC(=O)c1ccoc1-c1ccc2ncnc(NCc3csc(C)n3)c2c1` the value was “inactive”; for `O=C1CCCC2=C1C(c1[nH]ncc1Cl)N=C(Nc1ccccn1)N2` (stereo not given), “inactive”.
For `CS(=O)(=O)c1ccc(C(=O)OCC(=O)N2Cc3ccccc3C2)cc1[N+](=O)[O-]` the value was “inactive”.
`COc1ccc(C(=O)N(Cc2cccs2)Cc2cccs2)c(O)c1`: the Potency result was “inactive”.
The entry for `N#Cc1ccc(CNc2nc(-c3ccccc3C(F)(F)F)nc3ccccc23)cc1` is “inactive”; for `Nc1ccc(S(=O)(=O)N2CCN(S(=O)(=O)c3ccc4c(c3)OCCO4)CC2)cc1` it is “inactive”; for `CN(Cc1cccs1)c1ncnc2ccc(-c3ccc4cnn(C)c4c3)cc12` it is “inactive”.
For `Cc1ccnc(NC(=S)N2CCCN(c3cccc(C(F)(F)F)c3)CC2)c1` the value was “inactive”; for `O=C(NCCc1nc2ccccc2n1CCOc1ccc(F)cc1)C1CCCCC1`, “inactive”.
Take `Cc1ccc(C)n1-c1cccc(-c2nn[nH]n2)c1`: the Potency entry is “inactive”.
The entry for `FC(F)(F)c1cc(N2CCN(C(=S)Nc3cc(Cl)ccn3)CC2)cc(C(F)(F)F)c1` is “inactive”; for `Cn1c2cc(C=O)sc2c2cnn(Cc3ccccc3F)c(=O)c21` it is “inactive”.
The entry for `COc1ccc(NC(=O)C(OC(=O)CNC(=O)c2ccccc2)c2ccccc2)c(C)c1` (stereo not given) is “inactive”.
In the case of `Cc1ccnc(NCc2ccc(O)c3ncccc23)c1`, the Potency entry was “inactive”.
For `FC(F)(F)c1ccc(-c2nc(-c3nnc4n3CCCCC4)c(C(F)(F)F)o2)cc1` the value was “inactive”; for `Cc1cc2c(s1)c1cnn(Cc3ccc(OC(F)F)cc3)c(=O)c1n2C`, “inactive”.
The entry for `O=C(NCCc1ccc2c(c1)OCO2)c1cc2sccc2[nH]1` is “inactive”.
For `CC(=O)Nc1sc2c(c1-c1nc3ccccc3s1)CCN(C(C)C)C2` the value was “inactive”.
For the molecule `O=C(NCCc1nc2ccccc2n1CCOc1cc(F)ccc1F)C1CCCCC1`, the Potency result is “inactive”.
With `CC(=O)Nc1sc2c(c1-c1cccc3c1sc1ccccc13)CCNC2`, the Potency entry was “inactive”.
For `Cc1ccc(Cl)cc1NS(=O)(=O)c1cc2c(cc1Cl)CCC(=O)N2` the value was “inactive”; for `Cc1ccc(NS(=O)(=O)c2ccc3c(c2)CCC(=O)N3)cc1Cl`, “inactive”; for `Brc1cnc2nc(SCc3ccncc3)[nH]c2c1`, “inactive”.
Take `CCOC(=O)C1CCN(C(=O)C(C)(C)NC(=O)Nc2ccc(Cl)cc2Cl)CC1`: the Potency entry is “inactive”.
For `Cc1nc(-c2ccccc2)oc1-c1ccc2ncnc(NCCc3cnc[nH]3)c2c1` the value was “inactive”; for `CCCCNC(=S)NCCCc1cnc[nH]1`, “inactive”.
The entry for `[O-][n+]1onc(-c2ccccc2)c1/C=N/O` is “inactive”; for `CC(=O)Nc1cccc([S+](=O)([O-])N2CCCN([S+](=O)([O-])c3cccc(NC(C)=O)c3)CC2)c1` it is “inactive”.
The entry for `CC(C)c1ccccc1-c1nc(NCc2ccc(-c3cccnc3)cc2)c2cccn2n1` is “inactive”; for `Cn1nnnc1Sc1ncnc2scc(-c3ccc(C(=O)OC(C)(C)C)cc3)c12` it is “inactive”.
For the molecule `CCCCN(C)C(=O)Cn1nc(-c2cncnc2)ccc1=O`, the Potency entry was “inactive”.
For `Cc1ccc(-c2nn(CC(=O)N(C)C(C)c3ccco3)c(=O)cc2C)cc1` (stereo not given) the value was “inactive”.
For `CC(C)CC(O)C(=O)Nc1cc(C(F)(F)F)ccc1Cl` (stereo not given) the value was “inactive”; for `COc1ccc(OCc2nnc3n2N=C(c2ccccc2)CS3)cc1`, “inactive”.
As to `COc1cccc(NC(=S)N2CCN(c3ncc(C(F)(F)F)cc3Cl)CC2)n1`, the Potency entry is “inactive”.
For `Cc1ccc(OCCn2c(CCNC(=O)Cc3cccc4ccccc34)nc3ccccc32)cc1` the value was “inactive”.
Take `COc1ccc(OC)c(C2=Nn3c(nnc3-c3ccccc3O)SC2)c1`: the Potency result is “inactive”.
In the case of `COC(=O)c1ccccc1NC(=O)c1ccc(C#N)cc1`, the Potency result is “inactive”.
